Source: PubChem BioAssay
An excerpt weighted towards active compounds, which were near 28% of everything screened.
CYP2C9 act = activators of human CYP2C9; P11712; recombinant CYP2C9, luciferin-H conversion, luminescence; active compounds read high; factor 1 = untreated enzyme, 0 = blocked; activation factor at 5 µM; hit rate 1.4% among 96,000;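 active = activation factor of 2 or more for CYP2C9 at a 5 µM dose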
CYP2C19 inh = inhibitors of human CYP2C19; P33261; CYP2C19 Supersomes, luciferin-H EGE luminescence, 30 min; inhibition, % at 5 µM; hit rate 21% among 96,000; AID 778;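 active = CYP2C19 inhibition above a set limit at 5 µM in the primary screen, cut at about 50% in these data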
D1 mod = allosteric modulators of human D1 dopamine receptor; P21728; B-score at 10 µM; HEK293 D1, CRE-luciferase, dopamine EC30 potentiation; actives deviate in either direction; hit rate 5.9% among 58,000;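 active = luminescence count or its row- and column-corrected plate score outside the 99.7% band of the plate's sample wells, on either side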
Target sequence (P21728 whole entry, looked up): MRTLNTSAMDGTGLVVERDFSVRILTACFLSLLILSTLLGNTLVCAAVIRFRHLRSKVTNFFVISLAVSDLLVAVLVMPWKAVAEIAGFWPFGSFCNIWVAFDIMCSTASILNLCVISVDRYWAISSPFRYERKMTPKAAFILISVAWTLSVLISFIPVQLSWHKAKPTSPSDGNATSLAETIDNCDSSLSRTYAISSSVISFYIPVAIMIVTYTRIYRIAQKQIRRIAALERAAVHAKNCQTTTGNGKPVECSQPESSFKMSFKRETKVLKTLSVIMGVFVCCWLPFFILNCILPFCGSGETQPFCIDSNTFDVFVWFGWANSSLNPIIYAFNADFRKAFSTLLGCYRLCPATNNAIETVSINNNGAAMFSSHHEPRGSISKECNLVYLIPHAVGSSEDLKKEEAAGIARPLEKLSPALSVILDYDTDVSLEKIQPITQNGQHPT
DAT uptake mod = human DAT dopamine uptake with cocaine, either direction; hit rate 1.3% among 110,000; LLC-PK1 hDAT cells, [14C]-dopamine uptake with cocaine IC80; actives deviate in either direction; B-score at 10 µM;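 active = Z score or B-score, a plate-position-corrected score, falls beyond the plate's 99.7% confidence bounds, in either direction; inactive = both scores lie inside the 99.7% bounds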
CYP2C9 inhib = inhibitors of human CYP2C9. hit rate 20% among 96,000. inhibition, % at 5 µM. P11712. CYP2C9 Supersomes, luciferin-H conversion, luminescence;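 active = blocking of liver enzyme CYP2C9 beyond about 50% at 5 µM, limit read from the data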
CYP2C19 activ = cytochrome P450 2C19 (human) activation; P33261; AID 1025; recombinant CYP2C19, luciferin-H EGE luminescence; active compounds read high; 0 = fully inhibited enzyme, 1 = untreated enzyme; 96,000 tested, under 10 active; activation factor at 5 µM;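 active = activation factor of at least 2 at 5 µM in the primary screen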
Each line names hits and unclear results; the compound was inactive in the other large screens.

COCCCn1c(-c2ccsc2)nc2c1c(=O)[nH]c(=O)n2Cc1ccccc1	none
O=S(=O)(c1ccccc1)c1cnc(-c2cccnc2)nc1-c1ccc(Cl)cc1Cl	none (no result: D1 mod)
COc1ccc(-c2cc(C(F)(F)F)nc(SCC(=O)NCc3cccs3)n2)cc1	none (no result: D1 mod)
COc1ccccc1N(CC(=O)NC1CCCCC1)S(C)(=O)=O	none
CCC1Oc2ccc(C)cc2N(CC(=O)N(Cc2cccnc2)Cc2cccc(F)c2)C1=O (stereo not drawn)	none (no result: CYP2C9 act, CYP2C19 inh, D1 mod, CYP2C9 inhib, CYP2C19 activ)
CC(C)(C)n1nnnc1C(c1ccncc1)N1CCN(c2ccc(O)cc2)CC1 (stereo not drawn)	CYP2C9 inhib 75.7 (no result: D1 mod)
O=C(COC(=O)C1CCCCC1C(=O)N1CCc2ccccc21)NCc1ccco1 (stereo not drawn)	CYP2C19 inh 87.3, CYP2C9 inhib 71.1
O=C1CC(SCc2nc3ccccc3[nH]2)C(=O)N1c1cccc(F)c1 (stereo not drawn)	CYP2C19 inh 81.1, CYP2C9 inhib 71.0 (no result: DAT uptake mod)
CCOC(=O)N1CCN(C(=O)c2cc(C)no2)CC1	CYP2C19 inh 71.2 (no result: D1 mod, DAT uptake mod)
CC1CCc2nc3ccc(S(=O)(=O)N4CCC(C(=O)N5CCCCC5)CC4)cc3c(C(=O)O)c2C1 (stereo not drawn)	none (no result: D1 mod)
COc1cccc(N2CC(O)Cn3c2nc2c3c(=O)n(CCCc3ccccc3)c(=O)n2C)c1 (stereo not drawn)	none
O=S(=O)(c1cccs1)N1CCN(CC(O)COC2CCCc3ccccc32)CC1 (stereo not drawn)	CYP2C9 inhib 62
COc1cccc(C(c2nnnn2Cc2ccc(F)cc2)N2CCC(C(N)=O)CC2)c1OC (stereo not drawn)	none
CCOC(=O)CC1(CC(=O)OCC)NC(=O)c2c(C)sc(C(=O)OCC)c2N1	CYP2C19 inh 96
CCc1ccc(NC2=NCC(=O)N2Cc2ccc3c(c2)OCO3)cc1	CYP2C9 inhib 58 (no result: D1 mod)
CCN(CC)C(=O)N1c2ccccc2C=Cc2ccccc21	CYP2C19 inh 63 (no result: D1 mod)
O=C(CCSc1ccccc1)NC1CCCC1	CYP2C19 inh 82.8 (no result: DAT uptake mod)
CC(O)[C@H]1CNC(=O)C(=O)N1CC1(c2ccccc2)CC1 (stereo partly drawn)	none (no result: CYP2C9 act, CYP2C19 inh, D1 mod, CYP2C9 inhib, CYP2C19 activ)
CCC1=C(OC(=O)N(CC)CC)N2C(=O)OC(=NCC3CC3)[C@]2(Cc2ccccc2)[C@H]2C1=CC[C@H]1C(=O)N(c3ccccc3)C(=O)[C@H]12	none (no result: CYP2C9 act, CYP2C19 inh, D1 mod, CYP2C9 inhib, CYP2C19 activ)
CSc1cc(-c2ccccc2)n(Cc2ccccc2Cl)c(=O)c1C#N	CYP2C9 inhib 60.6 (no result: D1 mod)
NC(=O)CC(NC(=O)Cc1ccc(Br)cc1)c1ccc(NCCc2ccc(F)cc2)c([N+](=O)[O-])c1 (stereo not drawn)	none (no result: CYP2C9 act, CYP2C19 inh, D1 mod, CYP2C9 inhib, CYP2C19 activ)
Clc1ccccc1CSc1ncccn1	CYP2C19 inh 53.4
COc1ccc(C(C(=O)NC(C)(C)C)N(Cc2cccs2)C(=O)CCC(=O)Nc2cc(C)on2)cc1 (stereo not drawn)	DAT uptake mod 3 (no result: CYP2C9 act, CYP2C19 inh, D1 mod, CYP2C9 inhib, CYP2C19 activ)
O=C(NCC1CCCO1)c1ccccc1-c1nc(-c2ccccc2)no1 (stereo not drawn)	CYP2C9 inhib 58.0 (no result: D1 mod)
Cc1csc(SCC(=O)Nc2ccccn2)n1	none
CCC(=O)c1ccc(OCCn2cncn2)cc1	CYP2C19 inh 52, CYP2C9 inhib 67
Cn1c(-c2ccc(Br)o2)nc2cc(Br)ccc21	none
Cc1ccc(Nc2nc(Nc3ccc(C)cc3)nc(SC3=NCCS3)n2)cc1	CYP2C9 inhib 86 (no result: D1 mod, DAT uptake mod)
CCc1ccc(S(=O)(=O)NCCc2cn3ccsc3n2)s1	CYP2C19 inh 68
CCn1c(SCC(=O)Nc2cc(C)on2)nnc1-c1c[nH]c2ccccc12	none (no result: CYP2C9 act, CYP2C19 inh, D1 mod, CYP2C9 inhib, CYP2C19 activ)
COc1ccccc1C(=O)NC(C)C(c1cccs1)N1CCN(C)CC1 (stereo not drawn)	none (no result: CYP2C9 act, CYP2C19 inh, CYP2C9 inhib, CYP2C19 activ)
COC(=O)NCC(c1cccnc1)N1CCN(c2ccccc2OC)CC1 (stereo not drawn)	none
CCCOc1ccccc1NC(=O)c1c(-c2ccccc2)noc1C	none
O=C(NC1CCCCCC1)C1C2C=CC3(CN(Cc4cccnc4)C(=O)C13)O2 (stereo not drawn)	none (no result: D1 mod)
Cc1ccccc1NC(=O)/C=C/c1cccc(C(F)(F)F)c1	CYP2C9 act 2.2 (no result: D1 mod)
Cc1ccc(C2C(C(=O)c3cc4ccccc4o3)=C(O)C(=O)N2CCCN(C)C)cc1 (stereo not drawn)	none (no result: CYP2C9 act, CYP2C19 inh, DAT uptake mod, CYP2C9 inhib, CYP2C19 activ)
O=C(O)C1=C[C@H](c2ccc(F)cc2)C[C@H](OCCCCO)O1	none (no result: CYP2C9 act, CYP2C19 inh, D1 mod, CYP2C9 inhib, CYP2C19 activ)
COc1ccc(CNC(=O)c2cc(-c3ccco3)on2)cc1	none
COc1cc(C(C(=O)NC(C)(C)C)N(Cc2ccc3c(c2)OCO3)C(=O)c2cnccn2)cc(OC)c1OC (stereo not drawn)	none (no result: D1 mod)
CCSc1nc(N)nc(-c2cccs2)c1C#N	CYP2C9 inhib 71.8 (no result: D1 mod)
CCCC(=O)N1CCN(c2ccc(NC(=O)c3sc4ccccc4c3Cl)cc2)CC1	none (no result: D1 mod)
COc1cc(NS(=O)(=O)c2ccc(Br)s2)cc(OC)c1	CYP2C19 inh 100, CYP2C9 inhib 96
CSc1nc(Oc2ccc3ccccc3c2)c2sccc2n1	CYP2C9 inhib 87 (no result: D1 mod)
O=C(CSc1nnc2c3c4c(sc3ncn12)CCCC4)NCc1ccco1	none
COc1ccccc1NS(=O)(=O)c1ccccc1C#N	CYP2C9 act 2.7, CYP2C19 inh 57.8
O=c1c(=NNc2ccccc2Cl)c(=O)c2ccccc12	CYP2C19 inh 60.3 (no result: D1 mod)
Cc1nc2n(n1)C(c1ccccc1)C1=C(CC(c3ccco3)CC1=O)N2 (stereo not drawn)	none
CCOC(=O)c1ccc(NC(=O)CCc2nc(-c3ccc(C)cc3)no2)cc1	CYP2C19 inh 70.1, CYP2C9 inhib 94.2
Clc1ccc(NC2=NCCCCC2)cc1	none
COc1cccc(OC)c1C(=O)Nc1cc(C)on1	none (no result: D1 mod, DAT uptake mod)
CC1CCCCC1NC(=O)COC(=O)c1ccc(N(C)C)cc1 (stereo not drawn)	CYP2C19 inh 91 (no result: D1 mod)
O=C(c1ccccc1)N1CCN(Cc2c[nH]c3ccccc23)CC1	CYP2C19 inh 65
CCCCNC(=O)Cn1c(-c2ccc(OC)cc2)noc1=O	CYP2C19 inh 65
Nc1cc(=O)nc(SCC(=O)NC2CCCCC2)n1-c1ccccc1	none
CCOc1ncccc1C(=O)N(C)CC1COc2ccccc2O1 (stereo not drawn)	CYP2C19 inh 85, CYP2C9 inhib 63 (no result: D1 mod)
CSC(=NS(=O)(=O)c1ccc(C)cc1)SC	CYP2C9 act 2.1
COc1ccc(N(CC(=O)Nc2ccc(OC)c(Cl)c2)S(=O)(=O)c2c(C)noc2C)cc1	none (no result: D1 mod)
Cc1cc(C)nc(NS(=O)(=O)c2ccc(NC(=O)c3ccc(S(=O)(=O)N4CCOCC4)cc3)cc2)n1	none (no result: D1 mod)
N#Cc1c(NCCN)nc(NCc2ccccc2)c2c1CCN(Cc1ccccc1)C2	CYP2C19 inh 88, CYP2C9 inhib 95 (no result: D1 mod)
CC(C)Oc1cccc(-c2nnc(SCC(=O)Nc3ccc4c(c3)OCCO4)n2N)c1	CYP2C19 inh 50, CYP2C9 inhib 71 (no result: D1 mod)
COc1ccc(C2C(C#N)=C(N)Oc3cc(C)n(Cc4ccco4)c(=O)c32)cc1 (stereo not drawn)	CYP2C9 inhib 68.3 (no result: D1 mod)
COc1ccc(CC(=O)Nc2ccc(-c3csc(C)n3)cc2)cc1	none (no result: D1 mod)
Cc1cccc(NC(=O)CC(C)(C)C)c1	none
O=C(Nc1ccccc1)c1cccc(S(=O)(=O)N2CCCCC2)c1	CYP2C19 inh 58 (no result: D1 mod)
CCc1ccc(NS(=O)(=O)c2cccs2)cc1	CYP2C19 inh 56, CYP2C9 inhib 67
O=C(CN(c1ccc(F)cc1)S(=O)(=O)c1ccc2c(c1)OCCO2)Nc1ccccc1	CYP2C9 inhib 65 (no result: D1 mod)
C=CCn1c(Cc2nc3ccc(Cl)cc3[nH]2)n[nH]c1=S	CYP2C19 inh 98
Cc1nc(CCNS(=O)(=O)c2cccs2)cs1	none
